# Source: ChEMBL document CHEMBL3988442, “University of Dundee, Small-Polar-MMV Screening Library” (2021)
# In all, about 48,000 compounds went through this assay and about 13,000 (27%) showed an effect of 50% or more. This is one part of the list.
# Tested on: Wolbachia pipientis
# Test: Anti-Wolbachia Cell-Based Screen
# Type: functional
# Set-up: scale not given: in the data most compounds retested in dose-response had high values
# Conditions: 5 µM
row,SMILES,Percent Effect [%]
1,CS(=O)(=O)NC[C@H]1OC[C@H]2CN(CCc3ccccc3)CC[C@H]21.O=C(O)C(F)(F)F,87.13
2,CCOc1cccc(C(=O)Nc2ccncc2)c1,88.42
3,COCCCN1CCN(c2ncnc3nc(C)cc(C)c23)CC1,-12.49
4,CN(C)C(=O)COCc1cncc2c1CCN(Cc1nccn1C)C2,-3.709
5,Cc1nc(-n2cnnc2)ccc1-c1cccc2c1CCNC2,-4.509
6,CNc1cc(CNC(=O)c2cccnc2)nc(-c2ccncc2)n1,94.55
7,CCS(=O)(=O)N1CCC2(CC1)CC[C@@]1(C(=O)N(C)C)CN(C(C)=O)C[C@@H]21,-13.65
8,CC(C)c1ccc(CN2CCN(C(=O)c3cc(C4CC4)[nH]n3)CC2)cc1,100.6
9,CCC(CC)C(=O)N1CCN(C)c2ncccc2C1,-0.9461
10,C[C@@H]1CN(c2cccnn2)CC[C@@]1(O)C1CCOCC1,104.1
11,CN1CCC/C1=N\S(=O)(=O)c1ccc(NC(=O)c2ccsc2)cc1,106.5
12,COc1ncccc1C(=O)N1CC(c2nc(-c3ccco3)no2)C1,8.085
13,O=c1[nH]nc2nc(N3CCSCC3)ccn12,-3.985
14,O=C(NCCCn1cccn1)N1CCCC1c1ccncc1 (stereo unspecified),20.68
15,CC(c1cccnc1)N(C)Cc1csc(-c2ccccn2)n1 (stereo unspecified),4.015
16,CN(C)C(=O)CN1CCC2(CCCN(c3ncc(F)cn3)C2)C1=O (stereo unspecified),-17.79
17,CCCn1cnnc1CNC1CCCC1,-7.935
18,CCSC(C)C(=O)N1CCC(c2nn(C)c(=O)n2-c2ccccc2)CC1 (stereo unspecified),-5.623
19,NC(=O)c1cnn2c(C3CCN(CCO)CC3)ccnc12,128.9
20,CCS(=O)(=O)c1ncc(CN2CCN(C)CC2)n1CCc1ccccc1,2.419
21,COc1ccc(F)cc1C[S+]([O-])CC(=O)NCC(C)C (stereo unspecified),-12.33
22,COc1ccc(COCC(O)CN(C)c2ccc(C)cc2C)cc1 (stereo unspecified),10.8

row,SMILES,Percent Effect [%]
1,OC(CN1CCCc2ccc(F)cc21)Cn1cccn1 (stereo unspecified),-5.11
2,Cc1ncc(CN2CCC3(CC2)CC(=O)N(C)C3)cn1,-13.29
3,COc1cc(N2CCC3(CC2)CNC(=O)CO3)ncn1,115.6
4,COc1ccc(S(=O)(=O)NCCC(O)c2cccs2)c(C)c1 (stereo unspecified),-2.091
5,O=C(c1cnc(O)cc1O)N1CCCC(CCc2ccccc2F)C1 (stereo unspecified),119.6
6,N#Cc1cc(NC(=O)c2ccsc2)ccc1N1CCC(O)CC1,-1.175
7,CN(CCNC(=O)N1CCN(Cc2ccon2)CC1)c1ccccc1,-8.314
8,Cc1ccc(CN(C(=O)NCCNC(=O)c2cccnc2)C(C)C)o1,-0.6443
9,Cc1cnn(CCCNC(=O)NCCS(=O)(=O)Nc2ccccc2)c1,96.15
10,CC(=O)N(Cc1noc(C)n1)C1CCN(Cc2ccncc2Cl)C1 (stereo unspecified),6.525
11,Cc1ccc2c(c1)CN(C(=O)c1ccccc1F)C(CN(C)C)CO2.Cl (stereo unspecified),-8.172
12,CN(C)CCNC(=O)c1cc2n(n1)CCN(C(=O)c1ccco1)C2,-13.42
13,Brc1ccc(C2(CNCc3cc[nH]c3)CCOCC2)cc1,10.2
14,Cc1ccnc(NC(=O)c2ccc(C)o2)c1,-0.4749
15,COC1CCN(C(=O)c2ccccc2NCc2cccnc2)CC1,112.6
16,CCCc1nc(C(=O)NCCN2CCC(c3ccccc3C)C2)cs1 (stereo unspecified),-11.15
17,CS(=O)(=O)Cc1nc(CN2CCC(C(F)(F)F)CC2)cs1,-5.539
18,Cn1cccc1CN1CCc2ncnc(-c3cccnc3)c2CC1,88.44
19,CN1CCCC1c1nccnc1-c1ccc(C(=O)O)cc1 (stereo unspecified),141.8
20,CCCC(=O)Nc1ccc2c(c1)C1(CCOCC1)CN2CCOC.O=C(O)C(F)(F)F,114.8
21,CCSCCC(=O)NS(=O)(=O)c1ccc2c(c1)OCCO2,5.287
22,COc1ccc(CN(C)[C@@H]2COC[C@H]2c2ccc(F)cc2)cc1.O=C(O)CC(O)(CC(=O)O)C(=O)O,117.4

row,SMILES,Percent Effect [%]
1,Cc1nc(N2CCCC2)nc(N2CCC(O)(C(=O)O)CC2)c1C,-11.99
2,O=C1CC(c2cccs2)Cc2[nH]c(=O)ccc21 (stereo unspecified),3.972
3,Cc1cc(C)nc(NC2CCC(=O)N(C)C2)n1 (stereo unspecified),-12.68
4,CCN(CC)C(=O)[C@@H]1C[C@@H](N)CN1c1nc(N2CCCC2)nc(C)c1C,-2.729
5,COCc1nn(CC2CC2)c2c1CN(Cc1cccs1)CC2.O=C(O)C(F)(F)F,-6.214
6,CN1CCOC(CN(C(=O)COc2ccccc2)c2nccs2)C1 (stereo unspecified),132.7
7,Cc1csc(N2CCN(C(=O)c3cc(Cl)c[nH]3)CC2)n1,-16.71
8,COCc1cc(N2CCN(c3ccc(Cl)cn3)CC2)n2nccc2n1,-13.5
9,Cc1cc(NC(=O)CCNC(C)(C)c2nc(C)c(C)s2)no1,-5.204
10,CSCCC1CC(=O)Nc2cc(O)c(C)cc21 (stereo unspecified),3.121
11,FC(F)(F)CCc1ccnc(N[C@H]2CC[C@H](n3cnnc3)CC2)n1,-3.85
12,O=C(Nc1cccc(CN2CCOC2=O)c1)N1CCSCC1,46.29
13,Cc1cc(C(=O)Nc2ccc(N3CCCC3)cn2)ccc1-n1cncn1,-6.985
14,CC(C)(N)C(=O)N1CCCC1c1cncc(Oc2ccc(F)cc2)n1 (stereo unspecified),9.255
15,Cc1cnc(C(=O)N2CCCC(c3c(C)c(=O)nc4n3CCC4)C2)cn1.Cl (stereo unspecified),99.49
16,CCn1c(C)nnc1CN(C)C1CCN(CCCOC)C1 (stereo unspecified),0.6511
17,O=c1[nH]nc2c(S(=O)(=O)N3CCCC3)cccn12,132.4
18,CN1CCN(c2ccc(NC(=O)c3ccoc3)c(C(F)(F)F)c2)CC1,7.046
19,CCOCC(=O)N1CCC2(CC1)COCCN2CCOC.O=C(O)C(F)(F)F,1.249
20,Cc1cc2ccccc2n1CCC(=O)N1CCCC(O)(CN(C)C)CC1 (stereo unspecified),-7.968
21,COCC1CC2(CCN(C(=O)c3ccc(OC)c(Cl)c3)CC2)CO1 (stereo unspecified),1.634
22,COCCn1cc(C(=O)N2CCCC(n3cncn3)C2)ccc1=O (stereo unspecified),-8.291
